Compound activity from PubChem.
In the library only some 4.7% were active in any assay of this set; here they are far more common.
D1 ag – agonists of human D1 dopamine receptor; hit rate 1% among 360,000; activation, % at 2 µM; HEK293 T-REx D1 cells, calcium flux, agonist mode; AID 504660; P21728; also: 0% is about no effect
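Agonism was scored from calcium flux recorded over 180 s (1 read/s) after pintool compound addition, following a 10-cycle baseline. Cells were inducible force-coupled HEK293 TREx D1, plated overnight at 30 C and loaded with no-wash calcium dye.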
D1 antagonist – antagonists of human D1 dopamine receptor; P21728; HEK293 TREx D1 cells, calcium flux, dopamine EC80; active compounds read low; activity change, negative = inhibition, % at 10 µM; hit rate 3.2% among 360,000; in the data active = activity change below about -30%; also: % is scaled to controls: 0 for no effect and ±100 for the full control effect
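Tetracycline-induced HEK293 Trex D1 cells, force-coupled to calcium, dye-loaded; compounds added and read 180 s, then EC80 dopamine added and calcium flux tracked kinetically another 180 s.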
TRHR agonist – TRH receptor (human) agonism; P34981; TRHR cells, calcium flux fluo-8, FDSS agonist mode; activation, % at 2 µM; hit rate 0.18% among 360,000; also: 0% is about no effect
Target sequence (P34981 whole entry, looked up): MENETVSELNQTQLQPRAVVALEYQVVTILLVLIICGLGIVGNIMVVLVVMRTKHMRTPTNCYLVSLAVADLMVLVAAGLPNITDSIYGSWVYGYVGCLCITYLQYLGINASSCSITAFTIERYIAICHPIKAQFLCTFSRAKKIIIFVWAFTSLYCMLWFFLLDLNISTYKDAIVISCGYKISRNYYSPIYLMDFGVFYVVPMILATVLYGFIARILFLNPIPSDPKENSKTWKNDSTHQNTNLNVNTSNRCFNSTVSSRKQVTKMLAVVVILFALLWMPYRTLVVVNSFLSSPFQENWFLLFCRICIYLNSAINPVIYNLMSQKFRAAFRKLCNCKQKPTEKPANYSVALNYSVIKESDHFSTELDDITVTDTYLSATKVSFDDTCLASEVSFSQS
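In this calcium-flux screen, cells bearing human TRHR are dye-loaded with fluo-8, baselined for 10 cycles, then exposed to library compounds; positive kinetic calcium responses during the agonist phase mark hits, with TRH as control.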
D1 PAM – human D1 dopamine receptor positive modulation. potentiation, % at 10 µM. HEK293 TREx D1 cells, calcium flux, dopamine EC20 potentiation. hit rate 0.036% among 360,000. P21728; in the data active = potentiation above about 30%; also: 0% is about no effect
TRHR PAM – allosteric enhancers of human TRH receptor; P34981; TRHR cells, fluo-8 calcium fluorescence, EC20 TRH enhancement; enhancement, % at 2 µM; hit rate 0.66% among 360,000; AID 493056; in the data active = enhancement above about 30%; also: 0% is about no effect
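TRHR-expressing cells loaded with fluo-8 calcium dye were read kinetically (ex 480/em 530) during compound addition, then stimulated with an EC20 of TRH (10 nM final). Enhancement of the Gq-mediated intracellular calcium response was scored.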
Starred values were filed as active, the others as inactive; . = not tested or not shown. Rule as the data show it, unless noted: active = activation above about 30%; inactive = the rest.

SMILES	D1 ag	D1 antagonist	TRHR agonist	D1 PAM	TRHR PAM
O=C1CSC2(C(=O)N(Cc3c(F)cccc3Cl)c3ccccc32)N1c1ccc(F)c(F)c1 (configuration not stated)	6.5	6.5	-0.8	-4.2	-3.9
Cc1ccc(Cl)cc1NC(=O)c1oc2c(c1C)-c1[nH]ncc1CC2	20.0	-0.8	-0.6	-2.5	9.0
CN(/N=C/c1ccc(-c2ccc([N+](=O)[O-])cc2)o1)c1ccccc1	234.0*	-66.8*	37.3*	9.6	1.4
COc1ccc(/C=N/NC(=O)CNc2n[nH]c(=O)[nH]c2=O)cc1OC	4.6	0.1	-0.6	-3.3	33.9*
CCOc1cc(CNc2ccc(O)cc2)cc(Cl)c1OCc1ccccc1	-0.5	-4.9	-0.6	1.8	25.9
O=C(CN1CCN(Cc2ccccc2Cl)C1=O)NCc1ccccc1Cl	-0.2	-6.1	-0.9	-0.8	2.2
Cc1cc2nc(-c3ccc(SCc4ccc(C#N)cc4)nc3)[nH]c2cc1C	-0.9	-42.9*	0.5	-10.8	-0.7
CC(C)c1ccc(OCc2ccc(C(=O)N3CCCC3)o2)cc1	69.6*	-33.8*	-1.8	.	2.9
CC1CN(c2nc3ccccn3c(=O)c2C=O)CC(C)O1 (configuration not stated)	1.0	-33.9*	0.7	-3.0	-1.4
COc1ccc(N(CC(=O)N/N=C/c2ccc(-c3ccc([N+](=O)[O-])cc3)o2)S(=O)(=O)c2ccc(C)cc2)cc1	73.1*	7.9	2.7	-10.1	-0.6
CC1(C)OC(=O)C(=CNNc2c(Cl)cc(Cl)cc2Cl)C(=O)O1	1.7	-4.9	-1.4	-1.3	31.3*
Cn1cnc(S(=O)(=O)N2CCC(C(=O)Nc3ccc(OC(F)(F)F)cc3)CC2)c1	-1.2	5.3	1.3	1.1	-6.2
CCc1c(C2(O)CCCCC2)[nH]c2ncccc12	-2.7	.	-0.5	2.3	-2.7
COC(=O)c1cc(Br)c(=O)n(CC(C)C)c1	1.3	-1.4	-1.2	3.4	30.8*
Cc1ccc(S(=O)(=O)Nc2ccc3nc(C)sc3c2)cc1	15.3	-34.5*	-0.5	-1.1	2.8
Cn1cc(/C=C2\SC(=S)N(NC(=O)c3ccccc3)C2=O)c2ccccc21	74.6*	-12.0	23.5	-0.5	-0.2
COc1ccc(N(CC(=O)N/N=C/c2ccc(F)cc2)S(=O)(=O)c2ccccc2)cc1	3.5	-7.7	-0.1	-5.8	10.6
COc1ccc(Br)cc1CN(C)CC(=O)Nc1ccccc1Cl	4.5	-8.0	0.2	-1.6	-5.6
O=C(NC1CCCC1)c1ccc(CS(=O)(=O)c2ccc(Br)cc2)o1	0.7	-30.2*	-0.4	-3.5	-2.8
CCCCOc1cccc(C2C(C(=O)c3ccc(C)o3)=C(O)C(=O)N2c2nnc(C)s2)c1 (configuration not stated)	7.7	9.6	2.9	-2.0	-4.2
O=C(COc1ccccc1)Nc1ccc([N+](=O)[O-])cc1	14.1	-81.6*	0.5	-8.5	2.9
COCCN(CC(=O)NCC1CCCO1)C(=O)CCC(=O)Nc1cc(C)ccn1 (configuration not stated)	2.1	-37.1*	-0.2	-3.5	-0.5
COc1ccc(NS(=O)(=O)c2c(C(=O)N3CCCCCC3)c(C)n(C)c2C)cc1OC	2.2	11.4	0.1	-4.5	0.4
O=C(Nc1nc(-c2ccccc2)cs1)c1cccc(S(=O)(=O)N2CCN(Cc3ccccc3)CC2)c1	5.8	5.7	0.3	7.9	36.6*
CCc1ccccc1NC(=O)CSc1ncc2c(n1)-c1ccccc1N(Cc1ccc(C)cc1)S2(=O)=O	2.4	-37.0*	0.0	-7.7	-2.3
SMILES	D1 ag	D1 antagonist	TRHR agonist	D1 PAM	TRHR PAM
COc1cc(C(=O)NCc2ccccc2)ccc1OC(F)F	2.7	-16.7	-1.0	5.8	3.8
COC(=O)c1c(C)oc(C)c1S(=O)(=O)N(C)C1CCCCC1	1.4	-45.5*	-1.5	-2.1	-1.3
COc1ccccc1C(=O)NCCSc1c(C)[nH]c2ccccc12	6.1	-15.1	0.5	-0.1	-3.6
CC(=O)c1ccc(S(=O)(=O)NC2CC(=O)N(c3ccc(Cl)cc3)C2)cc1 (configuration not stated)	12.6	-33.6*	1.3	-2.3	-2.8
Cc1ccc(OCCNC(=O)c2cccc(Oc3ccc(C(F)(F)F)cc3[N+](=O)[O-])c2)cc1	44.5*	-3.7	2.1	-5.8	-9.0
CCCCn1cc(S(=O)(=O)c2ccc(OC)cc2)c(=O)c2cc(F)c(F)cc21	-0.7	-38.8*	-0.6	0.5	3.2
NC(=O)c1ccc(NC(=O)CNCc2ccccc2Cl)cc1	5.3	-4.5	0.0	-7.5	-3.5
O=C1CC(SC2=NCCS2)C(=O)N1c1ccc(Br)cc1 (configuration not stated)	43.7*	-26.4	0.0	-5.9	3.9
CC(OC(=O)CSc1ccc([N+](=O)[O-])cc1)C(=O)NCc1ccccc1 (configuration not stated)	19.0	-55.0*	-0.4	-15.2	11.6
CCCn1c(SCC(=O)Nc2ccc3c(c2)OCCO3)n[nH]c1=O	2.3	-0.4	-0.1	6.0	-2.0
Cn1nnnc1SCc1cccc(CSc2nnnn2C)n1	3.5	-9.0	0.6	-3.4	-3.1
Cc1ccc(Sc2c(C)nn(C(=O)COc3ccc(F)cc3)c2C)cc1	10.6	-4.0	-0.7	-4.2	0.3
Cc1ccc(Nc2cc(C)nc(NCc3ccccc3)n2)cc1	53.4*	18.5	6.5	-10.7	32.2*
O=C1CCc2cc(S(=O)(=O)N3CCC(C(=O)Nc4nccs4)CC3)ccc2N1	3.5	17.4	0.3	-0.3	-3.6
Cc1ccc(N(CC(=O)Nc2ccc(Br)c(C)c2)S(=O)(=O)c2cccs2)cc1	2.8	-51.8*	1.3	-2.8	-0.2
O=C(NCCCn1ccnc1)c1cc(Cl)cc(Cl)c1	0.2	-14.9	-0.2	-7.8	11.5
COC(=O)c1sccc1NC(=O)Nc1ccccc1OC	-1.1	-80.0*	-0.2	-8.2	-2.8
Cc1ccccc1-c1nc(CN2CCC(C(=O)NCc3cccnc3)CC2)c(C)o1	-4.0	-3.8	-0.8	-3.5	3.6
COc1cccc(OCc2nnc(-c3cccs3)o2)c1	1.7	-32.0*	-0.4	1.8	10.9
Cc1cc(C)n(-c2nnc(Nc3ccc(C)c(Cl)c3)c3ccccc23)n1	1.2	-39.9*	-0.4	-5.8	3.6
CCCN1C(=O)/C(=C/c2c(N3CCNC(=O)C3CC(=O)OC)nc3c(C)cccn3c2=O)SC1=S (configuration not stated)	265.3*	-30.1*	75.7*	15.2	17.0
Cc1ccc(CN2CCc3nc(N4CCN(c5ccccc5F)CC4)ncc3C2)s1	-0.5	-7.4	-1.3	0.3	2.9
O=C1/C(=C/C=C/c2ccccc2)Oc2c1ccc(O)c2CN1CCN(CCO)CC1	17.3	2.5	13.2	0.6	0.0
